# TLR9-MyD88 block: TLR9-MyD88 interaction inhibition; inhibition, % at 4.98 µM; Q9NR96+Q99836; hit rate 0.21% among 340,000; CHO BLA complementation TLR9-MyD88, CCF4 FRET ratio; AID 504734;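 active = inhibition above the mean over all tested compounds plus 3 SD, cut at about 21% in these data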;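 note: 0% = DMSO only wells and 100% = clavulanate BLA inhibitor control wells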
# TLR4-MyD88 BLA: inhibitors of human TLR4-MyD88 binding | O00206+Q99836 | HeLa CL3-4 TLR4/MyD88 BLA complementation, FRET ratio | inhibition, % at 8.4 µM | hit rate 0.18% among 200,000 | AID 861; in the data active = inhibition above about 25%;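 note: 0% = vehicle and 100% = reference inhibitor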
# ABCB6 inh MLPCN: inhibitors of human ABC transporter ABCB6; hit rate 0.19% among 360,000; K562-ABCB6 porphyrin accumulation, flow cytometry, 1 h; hits give low values; Q9NP58; fluorescence ratio to DMSO, % at 10 µM; AID 602162;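 active = fluorescence ratio to DMSO below 75%, the collection mean minus 3 SD; inconclusive = too few cells collected in the well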;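 note: signal is porphyrin accumulated inside mitochondria; 100% equals median channel fluorescence of DMSO control wells; lower ratio means ABCB6 inhibition with less porphyrin fluorescence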
# NOD2 RIPK2 PPI: inhibitors of human NOD2-RIPK2 interaction; O43353; CHO BLA complementation NOD2-RIPK2, CCF4 ratio; inhibition, % at 4.98 µM; hit rate 0.38% among 360,000; AID 624267; in the data active = inhibition above about 21%;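 note: 0% = vehicle only and 100% = reference blocker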
# Myeloid diff 2: myeloid differentiation induction | ER-HoxA9 myeloid progenitors, lysozyme-GFP differentiation, flow cytometry | calls only at 10 µM | hit rate 1% among 360,000 | AID 624256;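 active = normalized GFP-positive differentiation at or above the plate's own cutoff, the solvent-only control mean plus 3 SD; inconclusive = no clear call, values can overlap the other calls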;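 note: cells exposed to compound for four days before flow analysis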
# The depositor's hits bear a star; i = inactive; ? = inconclusive; . = no result given; + = active, no number; ! = repeats disagree. This is a sample that favours compounds with a hit; in the whole collection about 1.7% have one here.
SMILES,TLR9-MyD88 block,TLR4-MyD88 BLA,ABCB6 inh MLPCN,NOD2 RIPK2 PPI,Myeloid diff 2
CCOC(=O)c1oc2ccc(S(=O)(=O)n3nc(-c4ccccc4)cc3N)cc2c1C,1,-1,105,-2,+
Cc1cc(C)nc(Sc2ccc([N+](=O)[O-])cc2[N+](=O)[O-])n1,-4,-5,100,10,i
CCOc1ccc2nc(NC(=S)N(C)C)sc2c1,5,-5,88,-10,+
CN(C(=O)c1ccc2c(c1)OCO2)C1(C)CCS(=O)(=O)C1 (centres undefined),-3,.,95,-7,i
CNC(=O)c1cc(C(=O)c2ccc(C(F)(F)F)cc2)c[nH]1,-7,.,105,-3,+
O=C(Nc1ccc(N2CCN(C(=O)c3cccs3)CC2)cc1)c1ccccc1F,5,.,92,-12,+
Cc1cc(/C=C2\SC(=S)N(Cc3ccco3)C2=O)c(C)n1-c1cccnc1,2,1,493,-2,+
CCOC(=O)/C(=C/C=C1\Sc2cc(OCC)c(OCC)cc2N1CC)C(C)=O,-5,-11,153,-6,+
CCn1cc(C(=O)NCc2ccco2)c(=O)c2cc(S(=O)(=O)N3CC(C)CC(C)C3)ccc21 (centres undefined),0,-8,100,5,+
CCN(CC)C1=CC2=CC(=C(C#N)C#N)CCC2CC1 (centres undefined),2,-4,245,-3,+
Cc1ccccc1C(=O)NC1CCN(Cc2ccccc2)CC1,-10,15,104,-6,i
O=C(NC(=S)Nc1cc(Cl)ccc1O)c1cccc(Br)c1,-7,.,104,4,+
COc1cc(N)c(Cl)cc1C(=O)OCC(=O)Nc1cccnc1Cl,-1,.,99,-4,i
COc1ccc(NC(=O)Cn2nc(C(=O)O)c3ccccc3c2=O)cc1OC,-1,.,98,4,i
COc1ccc(OCC(=O)Nc2c3c(nn2C(C)(C)C)CS(=O)(=O)C3)cc1,-5,.,98,-4,+
CC1(C)Cc2nc3sc4c(SCC(=O)NCc5ccccc5)ncnc4c3cc2CO1,-5,12,97,8,+
O=C(N/N=C/c1ccc([N+](=O)[O-])s1)c1cccc(Br)c1,8,3,98,0,+
Cc1sc2nc(COC(=O)c3cccc(S(=O)(=O)N(C)c4ccccc4)c3)[nH]c(=O)c2c1C,-4,4,125,7,+
CC(=O)c1cccc(Nc2c3c(nc4ccccc24)CCC3)c1,6,.,101,12,?
O=C(COC(=O)c1ccc(S(=O)(=O)N2CCOCC2)cc1)Nc1nc(-c2ccccc2)cs1,-7,20,101,8,i
Cc1nn(Cc2cccc(C(=O)NN)c2)c(C)c1Cl,-5,.,96,-7,+
Nc1nc(-c2ccc(Cl)cc2)cc(C(F)(F)F)n1,9,4,103,-1,i
Cc1ccc(OCC(=O)OCC(=O)NC2CCCCCC2)cc1C,0,.,99,-20,i
CCCCC(=O)N(C)c1c(CC)nc2c(OCc3ccccc3C)cccn12,.,.,96,1,i
N#Cc1c(N)n(CCNC(=O)c2cccs2)c2nc3ccccc3nc12,-1,5,118,-7,+
SMILES,TLR9-MyD88 block,TLR4-MyD88 BLA,ABCB6 inh MLPCN,NOD2 RIPK2 PPI,Myeloid diff 2
O=[N+]([O-])c1cc([N+](=O)[O-])c2c(=Nc3ccccc3)n(-c3ccccc3)n(O)c2c1,-11,-2,105,-7,i
COc1cccc(CNC(=O)CN2C(=O)COc3ccc(S(=O)(=O)N4CCOCC4)cc32)c1,-2,.,101,-3,i
COc1ccc(-c2cc(C(F)F)n3ncc(C(=O)N4CCN(C(=O)c5ccco5)CC4)c3n2)cc1,-5,-1,97,-6,+
Cc1cc(NCCCN2CCOCC2)n2nc(C)c(-c3ccccc3)c2n1,8,-11,92,7,+
COc1cccc(-c2cc(C(=O)Nc3c(C)nn(Cc4ccccc4)c3C)no2)c1,4,-5,95,8,i
CCOc1ccc(-c2[nH]ncc2Oc2ccccc2OCC)c(O)c1,-2,-7,99,5,i
COc1ccccc1CNc1ncnc2c1nnn2Cc1ccccc1,-2,-3,103,-3,i
COc1ccc2c(c1)C(SCC(=O)NCCc1ccc(Cl)cc1)CC(C)(C)O2 (centres undefined),-8,6,104,-12,+
O=C(O)c1ccccc1CSc1nc2ccccc2n1Cc1ccccc1C(=O)O,-12,-15,123,5,+
CCN1CCN(Cc2ccc(NC(=O)c3ccc(C)c(NC(=O)c4cncc(-c5cccs5)c4)c3)cc2C(F)(F)F)CC1,7,.,91,29*,?
CCOC(=O)c1c(-c2ccccc2)csc1NC(=O)/C(C#N)=C\c1ccc(O)c(OC)c1,7,.,711,1,+
COCCN1C[C@@H](CO)O[C@@H](n2cnc3c(NC4CC4)ncnc32)C1,.,.,105,-9,i
COc1cc(OC)c(OC)cc1CNCCSc1nnnn1C,-4,3,102,-10,i
CNC(=S)NC1CC2CCCC(C1)N2Cc1ccco1 (centres undefined),-6,-5,90,-28,i
CCN(CC)c1ccc(C=C2SC(=S)NC2=O)cc1,9,.,700,-1,+
CC(=O)Oc1ccc2c(c1)O/C(=C\c1ccncc1)C2=O,13,.,101,31*,i
CC1CC(C)CN(S(=O)(=O)c2ccc3c(c2)oc(=O)n3CC(=O)NCCCOC(C)C)C1 (centres undefined),-4,.,91,-2,i
CC(C)(C)c1ccc(C(O)c2ncc(-c3cccc(F)c3)[nH]2)cc1 (centres undefined),.,.,95,12,i
Cc1ccc(-c2csc(NC(=O)C3=COCCO3)n2)cc1,9,-1,162,1,i
CCOc1ccc(S(=O)(=O)N2CCCC(C(=O)NC3CCCC3)C2)cc1 (centres undefined),-14,.,95,-1,i
CCCNC(=O)N(C)C[C@H]1Oc2ncc(Br)cc2C(=O)N([C@H](C)CO)C[C@H]1C,-8,.,99,0,i
C(=N\Nc1nc2ccccc2[nH]1)/c1ccc2ncccc2c1,5,.,101,1,+
NC(=O)c1sc2nc(-c3ccccc3)ccc2c1N,5,.,135,-4,+
CC1=C(C(=O)Nc2cccc(C(=O)NC(C)c3ccccc3)c2)SCCO1 (centres undefined),6,.,96,-2,i
COc1cccc(NC(=O)CN(C)CC(=O)Nc2ccc(C)c([N+](=O)[O-])c2)c1,-3,.,102,0,+
Cc1ncc(CN2CCN(Cc3ccccc3)C(CCO)C2)s1 (centres undefined),-2,2,126,-8,+

# High-throughput results (PubChem)
